# Experimental data published in PubChem BioAssay (EPA / NIEHS).
# Inconclusive results are not listed. Activity calls are given as the source filed them. The calls were made as follows: active = hit-call score of the fitted dose curve at least 0.9, where 1 is the maximum; inconclusive = response in the unintended direction; inactive = score below 0.9.
# Columns and labels:
# [1] = target: human Ephrin type-B Receptor 2 (EphB2), EPHB2 (gene 2048) (UniProt P29323); experiment: NVS_ENZ_hEphB2: NovaScreen (NVS) Enzymatic Assay for human Ephrin type-B Receptor 2 (EphB2) (AID 2283156)
# Summary of the method: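 Compounds were first tested in duplicate at 25 uM, with hits rerun singly in concentration series up to 50 uM. Enzyme activity on fluorescent substrate was read at 1 h by mobility-shift separation, scored as signal loss relative to DMSO.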
# [2] = target: human Raf-1 Proto-Oncogene, serine/threonine Kinase (RAF1), RAF1 (gene 5894) (UniProt P04049); experiment: NVS_ENZ_hRAF1: NovaScreen (NVS) Enzymatic Assay for human Raf-1 Proto-Oncogene, serine/threonine Kinase (RAF1) (AID 2283216)
# Summary of the method: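 Single-point screening at 25 uM (duplicate), followed by singleton concentration-response to 50 uM maximum for chemicals exceeding threshold. Enzyme activity from fluorescent substrate-product mobility-shift separation after 1 h, relative to DMSO.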
# [3] = ATG_M_32_XSP2: Attagene TRANS-FACTORIAL Multi-Species (XSP2) HepG2 Assay for M19 Transcription Factor (Internal Marker) (AID 2283826)
# Summary of the method: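 Read-out: fluorescent reporter mRNA fragments resolved by capillary electrophoresis after RT-PCR, gain-of-signal versus DMSO baseline. Cells were human HepG2 carrying transfected multi-reporter units, exposed 24 h. Medium contained 3 nM 6-alpha-fluorotestosterone plus 1.5 nM norgestrel.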
# [4] = target: human Aurora Kinase A - serine/threonine-protein Kinase 6 (AurA), AURKA (gene 6790) (UniProt O14965); experiment: NVS_ENZ_hAurA: NovaScreen (NVS) Enzymatic Assay for human Aurora Kinase A - serine/threonine-protein Kinase 6 (AurA) (AID 2283142)
# Summary of the method: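 Recombinant human AurA activity read by fluorescence after mobility-shift separation of product from substrate; 1 hour incubation. Chemicals first run in duplicate at 25 uM, then concentration series to 50 uM if over threshold; fitted relative to DMSO.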
# PPP2CA (gene 5515) = PPP2CA (gene 5515) (UniProt P67775); experiment: NVS_ENZ_hPPP2CA: NovaScreen (NVS) Enzymatic Assay for human Protein Phosphatase 2 Aatalytic subunit Alpha (PPP2CA) (AID 2283199)
# Summary of the method: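 Cell-free phosphatase activity: fluorescent substrate turnover by recombinant human enzyme, resolved by mobility shift at 1.33 h. Compounds passing the 25 uM duplicate primary screen were rerun in singleton series with a 50 uM top concentration.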
# [5] = test system: rat Monoamine Oxidase, MAO-A, Central (MAOAC), gene 29253; experiment: NVS_ENZ_rMAOAC: NovaScreen (NVS) Enzymatic Assay for rat Monoamine Oxidase, MAO-A, Central (MAOAC) (AID 2283243);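 also: potency refers to inhibition seen as signal drop below DMSO baseline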
# Summary of the method: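 Single-concentration duplicate testing at 25 uM, then concentration-response for actives, in a lysate-based radiodetection MAO-A activity assay from rat brain. Enzyme activity measured 1.5 hours post-dosing; DMSO served as negative control and baseline.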
# [6] = target: rat Neurotensin Receptor (NTS), Ntsr1 (gene 366274) (UniProt P20789); experiment: NVS_GPCR_rNTS: NovaScreen (NVS) G Protein-Coupled Receptor Assay for rat Neurotensin Receptor (NTS) (AID 2283308)
# Summary of the method: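 Single-point duplicates at 25 uM, then concentration series to 50 uM max for hits, measured radioligand displacement on rat forebrain membrane preparations. Bound label counted by filtration scintillation at 1 h; signal loss relative to DMSO fitted.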
# [7] = target: bovine Gamma-Aminobutyric Acid Type A Receptor BDZ, alpha 1 site (GABARa1), GABRA1 (gene 780973) (UniProt P08219); experiment: NVS_LGIC_bGABARa1: NovaScreen (NVS) Ligand-Gated Ion Channel Assay for bovine Gamma-Aminobutyric Acid Type A Receptor BDZ, alpha 1 site (GABARa1) (AID 2283321)
# Summary of the method: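 Bovine cortex membrane preparation, benzodiazepine site on GABA-A alpha1; specific radioligand displacement read after 0.75 h by filtration and scintillation. Screen at 25 uM, then singleton titrations up to 50 uM; DMSO baseline.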
# [8] = target: human Fibroblast Growth Factor Receptor 1 (FGFR1), FGFR1 (gene 2260) (UniProt P11362); experiment: NVS_ENZ_hFGFR1: NovaScreen (NVS) Enzymatic Assay for human Fibroblast Growth Factor Receptor 1 (FGFR1) (AID 2283159)
# Summary of the method: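 Cell-free recombinant kinase with fluorescent substrate, product separated by electrophoretic mobility shift; read 1 hour after dosing, loss of signal relative to DMSO. Initial screen in duplicate at 25 uM, actives followed in concentration series.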
# [9] = target: human NIMA (Never In Mitosis Gene A)-Related Kinase 2 (NEK2), NEK2 (gene 4751) (UniProt P51955); experiment: NVS_ENZ_hNEK2: NovaScreen (NVS) Enzymatic Assay for human NIMA (Never In Mitosis Gene A)-Related Kinase 2 (NEK2) (AID 2283188)
# Summary of the method: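 Compounds were first screened in duplicate at 25 uM, with actives followed up in concentration series. Recombinant NEK2 activity, cell-free, was read 1 h after dosing by fluorescence intensity after mobility-shift separation. Signal loss was scored against DMSO.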
# [10] = target: human p21 Activated Kinase 4 (PAK4), PAK4 (gene 10298) (UniProt O96013); experiment: NVS_ENZ_hPAK4: NovaScreen (NVS) Enzymatic Assay for human p21 Activated Kinase 4 (PAK4) (AID 2283189)
# Summary of the method: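 Extracted PAK4 enzyme activity read by fluorescence with mobility-shift separation 1 h after chemical addition. Duplicate single-concentration screen at 25 uM, DMSO as negative control.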
# [11] = target: human Phosphatase and Tensin Homolog (PTEN), PTEN (gene 5728) (UniProt P60484); experiment: NVS_ENZ_hPTEN: NovaScreen (NVS) Enzymatic Assay for human Phosphatase and Tensin Homolog (PTEN) (AID 2283203)
# Summary of the method: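 Loss of fluorescent product signal after mobility-shift separation reports PTEN activity, recombinant human enzyme, 1 h after compound addition. Single 25 uM duplicate screen, then concentration-response on actives; DMSO baseline.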
# [12] = target: rat Monoamine Oxidase, MAO-B, Central (MAOBC), Maob (gene 25750) (UniProt P19643); experiment: NVS_ENZ_rMAOBC: NovaScreen (NVS) Enzymatic Assay for rat Monoamine Oxidase, MAO-B, Central (MAOBC) (AID 2283238)
# Summary of the method: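 Actives from a duplicate 25 uM screen went on to singleton concentration-response with a 50 uM maximum. Enzyme source was rat brain tissue MAO-B, assayed cell-free. Radiolabelled product was counted by scintillation 1.17 h post-dose, with signal loss relative to DMSO.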
# [13] = target: rat Monoamine Oxidase, MAO-B, Peripheral (MAOBP), Maob (gene 25750) (UniProt P19643); experiment: NVS_ENZ_rMAOBP: NovaScreen (NVS) Enzymatic Assay for rat Monoamine Oxidase, MAO-B, Peripheral (MAOBP) (AID 2283242)
# [14] = target: human Neonicotinoid receptor (NNR), CHRNA2 (gene 1135) (UniProt Q15822); experiment: NVS_LGIC_hNNR_NBungSens: NovaScreen (NVS) Ligand-Gated Ion Channel Assay for human Neonicotinoid receptor (NNR) (AID 2283313)
# Summary of the method: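 Compounds first screened in duplicate at 25 uM, then actives re-tested in single-replicate dose series up to 50 uM. Binding measured as displacement of specific radioligand from neuroblastoma membrane receptors after 2 h, scintillation read on filters.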
# [15] = target: rat Oxytocin Receptor (OXT), Oxtr (gene 25342) (UniProt P70536); experiment: NVS_GPCR_rOXT: NovaScreen (NVS) G Protein-Coupled Receptor Assay for rat Oxytocin Receptor (OXT) (AID 2283330)
# Summary of the method: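 Binding to rat uterine membrane receptor was followed by scintillation counting of filter-trapped radioligand after 1 h. A 25 uM duplicate single-point screen preceded concentration series with a top of 50 uM. Signal loss was analysed relative to DMSO.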
# [16] = test system: rat Monoamine Oxidase, MAO-A, Peripheral (MAOAP), gene 29253; experiment: NVS_ENZ_rMAOAP: NovaScreen (NVS) Enzymatic Assay for rat Monoamine Oxidase, MAO-A, Peripheral (MAOAP) (AID 2283237)
# Summary of the method: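 Scintillation counting tracked MAO-A activity in a cell-free rat liver mitochondrial membrane prep, read 1.17 hours after compound addition. Single-point duplicate testing at 25 uM preceded concentration-response follow-up; activity was fitted relative to DMSO.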
# [17] = target: Protein deacetylase HDAC6 (Homo sapiens) (UniProt Q9UBN7); experiment: NVS_ENZ_hHDAC6: NovaScreen (NVS) Enzymatic Assay for human Histone Deacetylase 6 (HDAC6) (AID 2283164)
# Summary of the method: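 Concentration-response runs up to 50 uM followed a duplicate 25 uM single-point screen. Deacetylase activity of recombinant human HDAC6 read by fluorescence after 1 h, with mobility-shift separation of substrate and product; DMSO as baseline.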
# [18] = target: human Epidermal Growth Factor Receptor (EGFR), EGFR (gene 1956) (UniProt P00533); experiment: NVS_ENZ_hEGFR: NovaScreen (NVS) Enzymatic Assay for human Epidermal Growth Factor Receptor (EGFR) (AID 2283151)
# Summary of the method: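 Cell-free kinase assay, fluorescence plus electrophoretic mobility shift separating substrate and product, read 1 hour after dosing; loss of signal vs DMSO. Duplicate screen at 25 uM, then concentration-response to 50 uM.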
# [19] = target: human Tyrosine Protein Kinase Receptor Tie-2 (Tie2), TEK (gene 7010) (UniProt Q02763); experiment: NVS_ENZ_hTie2: NovaScreen (NVS) Enzymatic Assay for human Tyrosine Protein Kinase Receptor Tie-2 (Tie2) (AID 2283225)
# Summary of the method: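 Substrate and product were separated by mobility shift and detected by fluorescence after a 1-hour reaction with recombinant Tie2. Chemicals passing a 25 uM single-point screen were titrated to a maximum of 50 uM. Results were normalized to DMSO baseline.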
# [20] = target: human IkappaB Kinase alpha (IKKa), CHUK (gene 1147) (UniProt O15111); experiment: NVS_ENZ_hIKKa: NovaScreen (NVS) Enzymatic Assay for human IkappaB Kinase alpha (IKKa) (AID 2283167)
# Summary of the method: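 Compounds first run in duplicate at 25 uM, those meeting threshold (e.g. 30% inhibition) retested to maximum 50 uM. Enzyme activity of recombinant IKKa measured by fluorescence with electrophoretic mobility shift separation, 1 hour post-dosing, DMSO baseline.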
# [21] = target: human Protein Tyrosine Phosphatase Receptor Type C (PTPRC), PTPRC (gene 5788) (UniProt P08575); experiment: NVS_ENZ_hPTPRC: NovaScreen (NVS) Enzymatic Assay for human Protein Tyrosine Phosphatase Receptor Type C (PTPRC) (AID 2283212)
# Summary of the method: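 Absorbance-based phosphatase activity of human PTPRC protein extracted from yeast was measured 1 h post-dosing. Compounds first tested at 25 uM in duplicate, then those passing threshold in singleton concentration series to 50 uM.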
# [22] = target: rat Acetylcholinesterase (AChE), Ache (gene 83817) (UniProt P37136); experiment: NVS_ENZ_rAChE: NovaScreen (NVS) Enzymatic Assay for rat Acetylcholinesterase (AChE) (AID 2283233)
# Summary of the method: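 Compounds first screened at 25 uM in duplicate, then those passing threshold tested in concentration series up to 50 uM, against AChE from rat brain membranes. Enzyme activity read by absorbance at 0.33 h; inhibition scored versus DMSO.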
# [23] = target: rat Corticotropin Releasing Factor Receptor (CRF), Crhr1 (gene 58959) (UniProt P35353); experiment: NVS_GPCR_rCRF: NovaScreen (NVS) G Protein-Coupled Receptor Assay for rat Corticotropin Releasing Factor Receptor (CRF) (AID 2283300)
# Summary of the method: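 Single-concentration (25 uM, duplicate) radioligand binding on rat cortical membrane preparations, counted by scintillation after 2 h. Activity scored as signal loss relative to DMSO negative control.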
# Sequence of human Fibroblast Growth Factor Receptor 1 (FGFR1), FGFR1 (gene 2260) (P11362 whole entry, looked up): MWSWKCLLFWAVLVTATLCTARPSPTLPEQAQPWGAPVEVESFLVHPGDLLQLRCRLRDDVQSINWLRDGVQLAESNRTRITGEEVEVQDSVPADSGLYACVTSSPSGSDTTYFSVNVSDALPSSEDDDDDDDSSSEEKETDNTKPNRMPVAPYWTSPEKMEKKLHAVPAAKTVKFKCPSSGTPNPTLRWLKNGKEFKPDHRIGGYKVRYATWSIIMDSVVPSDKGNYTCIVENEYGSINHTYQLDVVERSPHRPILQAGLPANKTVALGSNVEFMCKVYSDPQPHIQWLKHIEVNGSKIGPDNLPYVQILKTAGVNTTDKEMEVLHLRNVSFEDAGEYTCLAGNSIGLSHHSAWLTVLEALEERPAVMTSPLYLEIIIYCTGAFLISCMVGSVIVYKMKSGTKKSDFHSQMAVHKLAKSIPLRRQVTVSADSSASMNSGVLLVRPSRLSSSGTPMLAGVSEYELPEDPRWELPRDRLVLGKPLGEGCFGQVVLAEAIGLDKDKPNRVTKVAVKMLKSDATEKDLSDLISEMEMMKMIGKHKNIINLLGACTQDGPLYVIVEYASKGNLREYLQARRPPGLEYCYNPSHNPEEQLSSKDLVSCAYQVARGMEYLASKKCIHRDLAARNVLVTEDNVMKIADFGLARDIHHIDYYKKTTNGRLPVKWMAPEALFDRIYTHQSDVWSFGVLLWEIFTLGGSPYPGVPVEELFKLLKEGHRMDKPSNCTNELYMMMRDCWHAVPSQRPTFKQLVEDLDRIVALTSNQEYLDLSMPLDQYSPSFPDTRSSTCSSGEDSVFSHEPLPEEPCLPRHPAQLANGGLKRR
# Sequence of human Aurora Kinase A - serine/threonine-protein Kinase 6 (AurA), AURKA (gene 6790) (O14965 whole entry, looked up): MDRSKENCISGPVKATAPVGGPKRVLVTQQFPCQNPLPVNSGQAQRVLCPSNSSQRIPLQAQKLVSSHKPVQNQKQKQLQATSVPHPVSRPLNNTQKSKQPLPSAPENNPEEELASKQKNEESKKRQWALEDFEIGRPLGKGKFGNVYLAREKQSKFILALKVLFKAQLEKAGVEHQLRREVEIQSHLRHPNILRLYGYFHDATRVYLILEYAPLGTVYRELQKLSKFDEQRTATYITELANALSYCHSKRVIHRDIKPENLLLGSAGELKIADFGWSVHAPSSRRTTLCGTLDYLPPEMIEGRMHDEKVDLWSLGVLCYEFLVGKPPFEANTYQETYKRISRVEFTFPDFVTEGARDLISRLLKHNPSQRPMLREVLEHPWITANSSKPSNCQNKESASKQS
# Sequence of human Phosphatase and Tensin Homolog (PTEN), PTEN (gene 5728) (P60484 whole entry, looked up): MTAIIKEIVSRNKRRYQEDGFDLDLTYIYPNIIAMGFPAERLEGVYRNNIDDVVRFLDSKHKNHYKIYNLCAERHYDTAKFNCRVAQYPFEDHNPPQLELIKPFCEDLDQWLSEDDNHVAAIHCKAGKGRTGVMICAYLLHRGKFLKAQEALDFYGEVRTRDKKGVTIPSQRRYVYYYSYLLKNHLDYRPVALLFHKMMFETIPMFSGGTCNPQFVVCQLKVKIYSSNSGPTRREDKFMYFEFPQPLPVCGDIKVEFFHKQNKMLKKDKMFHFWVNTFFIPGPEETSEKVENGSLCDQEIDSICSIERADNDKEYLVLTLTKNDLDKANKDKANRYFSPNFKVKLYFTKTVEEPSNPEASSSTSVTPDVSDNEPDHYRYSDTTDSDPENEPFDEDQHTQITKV
# Sequence of human Raf-1 Proto-Oncogene, serine/threonine Kinase (RAF1), RAF1 (gene 5894) (P04049 whole entry, looked up): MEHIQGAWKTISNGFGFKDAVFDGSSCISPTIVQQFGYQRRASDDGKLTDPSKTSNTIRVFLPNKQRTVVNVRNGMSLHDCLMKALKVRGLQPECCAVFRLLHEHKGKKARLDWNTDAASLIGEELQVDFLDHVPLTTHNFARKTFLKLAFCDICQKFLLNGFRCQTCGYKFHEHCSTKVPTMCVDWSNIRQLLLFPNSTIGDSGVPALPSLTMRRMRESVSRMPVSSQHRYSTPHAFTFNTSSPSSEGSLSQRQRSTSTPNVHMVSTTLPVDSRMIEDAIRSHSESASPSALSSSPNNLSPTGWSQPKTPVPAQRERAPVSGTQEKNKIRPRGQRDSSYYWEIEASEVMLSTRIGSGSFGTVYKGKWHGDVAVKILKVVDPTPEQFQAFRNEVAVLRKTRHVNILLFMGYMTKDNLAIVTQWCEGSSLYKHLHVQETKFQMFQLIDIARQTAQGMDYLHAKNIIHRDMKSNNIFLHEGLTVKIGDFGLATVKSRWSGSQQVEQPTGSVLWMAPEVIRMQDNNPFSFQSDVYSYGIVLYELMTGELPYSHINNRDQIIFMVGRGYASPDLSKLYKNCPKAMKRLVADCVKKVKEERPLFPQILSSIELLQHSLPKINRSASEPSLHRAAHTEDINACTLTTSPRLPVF
# Sequence of PPP2CA (gene 5515) (P67775 whole entry, looked up): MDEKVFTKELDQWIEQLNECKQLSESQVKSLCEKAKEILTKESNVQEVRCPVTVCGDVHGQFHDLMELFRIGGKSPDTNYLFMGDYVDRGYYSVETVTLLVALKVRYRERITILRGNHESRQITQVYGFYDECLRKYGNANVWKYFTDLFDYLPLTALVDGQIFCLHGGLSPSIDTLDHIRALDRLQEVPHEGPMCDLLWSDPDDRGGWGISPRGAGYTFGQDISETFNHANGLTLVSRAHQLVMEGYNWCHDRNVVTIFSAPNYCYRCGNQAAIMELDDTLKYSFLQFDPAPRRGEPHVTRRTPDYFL
# Sequence of rat Oxytocin Receptor (OXT), Oxtr (gene 25342) (P70536 whole entry, looked up): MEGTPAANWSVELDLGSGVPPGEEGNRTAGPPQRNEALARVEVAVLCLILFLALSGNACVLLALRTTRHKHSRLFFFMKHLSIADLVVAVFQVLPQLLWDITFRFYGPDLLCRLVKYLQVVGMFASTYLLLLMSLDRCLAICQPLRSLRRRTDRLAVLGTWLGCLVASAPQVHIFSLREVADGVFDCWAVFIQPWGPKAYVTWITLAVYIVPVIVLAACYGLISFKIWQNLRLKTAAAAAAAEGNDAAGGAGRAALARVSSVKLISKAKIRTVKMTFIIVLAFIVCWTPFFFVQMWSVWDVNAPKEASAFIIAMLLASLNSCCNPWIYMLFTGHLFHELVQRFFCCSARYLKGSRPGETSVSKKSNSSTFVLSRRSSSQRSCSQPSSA
# Sequence of human Protein Tyrosine Phosphatase Receptor Type C (PTPRC), PTPRC (gene 5788) (P08575 whole entry, looked up): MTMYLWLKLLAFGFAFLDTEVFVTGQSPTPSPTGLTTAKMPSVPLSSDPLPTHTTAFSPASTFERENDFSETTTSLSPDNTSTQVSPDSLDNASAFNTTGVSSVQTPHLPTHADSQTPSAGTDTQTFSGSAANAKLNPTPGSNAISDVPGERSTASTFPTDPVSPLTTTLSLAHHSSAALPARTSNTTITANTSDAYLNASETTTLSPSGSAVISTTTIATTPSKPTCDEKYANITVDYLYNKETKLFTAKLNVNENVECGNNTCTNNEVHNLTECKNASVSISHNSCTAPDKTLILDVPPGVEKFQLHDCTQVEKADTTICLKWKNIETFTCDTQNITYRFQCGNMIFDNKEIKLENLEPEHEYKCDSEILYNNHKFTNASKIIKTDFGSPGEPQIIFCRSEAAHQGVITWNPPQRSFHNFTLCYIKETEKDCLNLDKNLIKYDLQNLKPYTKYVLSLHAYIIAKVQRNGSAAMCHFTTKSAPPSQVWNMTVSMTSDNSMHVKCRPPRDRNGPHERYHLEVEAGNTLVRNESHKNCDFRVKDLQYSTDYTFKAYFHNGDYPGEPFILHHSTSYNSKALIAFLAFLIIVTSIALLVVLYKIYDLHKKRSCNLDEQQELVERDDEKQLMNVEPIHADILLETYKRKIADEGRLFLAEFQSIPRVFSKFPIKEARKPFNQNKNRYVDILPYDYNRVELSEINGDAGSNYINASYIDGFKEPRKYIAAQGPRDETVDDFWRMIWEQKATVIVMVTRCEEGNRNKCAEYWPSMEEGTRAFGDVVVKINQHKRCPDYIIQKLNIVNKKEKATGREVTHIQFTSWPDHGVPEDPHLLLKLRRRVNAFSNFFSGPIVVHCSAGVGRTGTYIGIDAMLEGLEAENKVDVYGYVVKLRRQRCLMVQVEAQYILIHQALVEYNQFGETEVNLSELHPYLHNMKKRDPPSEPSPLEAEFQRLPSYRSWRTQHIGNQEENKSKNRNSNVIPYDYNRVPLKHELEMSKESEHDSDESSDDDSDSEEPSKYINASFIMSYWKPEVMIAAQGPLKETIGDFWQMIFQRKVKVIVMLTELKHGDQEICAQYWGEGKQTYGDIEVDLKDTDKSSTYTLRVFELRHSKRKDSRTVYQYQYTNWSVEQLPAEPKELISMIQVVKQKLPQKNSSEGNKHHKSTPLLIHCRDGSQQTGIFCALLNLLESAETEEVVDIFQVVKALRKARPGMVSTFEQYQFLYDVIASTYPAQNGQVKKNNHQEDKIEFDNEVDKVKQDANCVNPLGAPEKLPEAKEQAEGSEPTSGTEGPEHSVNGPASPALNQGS
# Sequence of human p21 Activated Kinase 4 (PAK4), PAK4 (gene 10298) (O96013 whole entry, looked up): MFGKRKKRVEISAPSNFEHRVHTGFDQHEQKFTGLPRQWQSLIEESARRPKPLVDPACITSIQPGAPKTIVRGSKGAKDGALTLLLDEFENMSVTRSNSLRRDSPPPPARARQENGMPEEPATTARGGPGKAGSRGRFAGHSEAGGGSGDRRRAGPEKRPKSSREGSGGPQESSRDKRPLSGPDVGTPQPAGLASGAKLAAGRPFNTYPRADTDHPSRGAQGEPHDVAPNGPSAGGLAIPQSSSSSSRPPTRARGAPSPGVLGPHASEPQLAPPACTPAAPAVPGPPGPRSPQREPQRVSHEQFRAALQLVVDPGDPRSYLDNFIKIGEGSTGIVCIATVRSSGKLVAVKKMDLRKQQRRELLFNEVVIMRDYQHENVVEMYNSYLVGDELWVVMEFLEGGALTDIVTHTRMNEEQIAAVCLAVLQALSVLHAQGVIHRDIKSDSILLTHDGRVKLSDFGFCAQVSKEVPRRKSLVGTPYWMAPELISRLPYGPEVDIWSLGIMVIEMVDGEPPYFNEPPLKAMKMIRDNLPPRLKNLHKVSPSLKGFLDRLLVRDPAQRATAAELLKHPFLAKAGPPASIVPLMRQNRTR
structure (smiles),measurement,setting,value
Clc1nc(Cl)c(Cl)c(Cl)c1Cl,outcome,[1],inactive
same,outcome,[2],inactive
same,outcome,[3],inactive
c1ccc2[nH]c(-c3cscn3)nc2c1,AC50,[4],17 µM (active)
same,outcome,PPP2CA (gene 5515),inactive
same,outcome,[5],inactive
same,outcome,[6],inactive
same,outcome,[7],inactive
Cc1nc(-c2ccccn2)ncc1C(=O)Nn1cc(C)c2cc(F)ccc21,outcome,[4],inactive
same,outcome,[8],inactive
same,outcome,[9],inactive
same,outcome,[10],inactive
same,outcome,PPP2CA (gene 5515),inactive
same,outcome,[11],inactive
CCOC(=O)CC(CC(=O)OCC)(OC(C)=O)C(=O)OCC,outcome,[1],inactive
same,AC50,[5],25 µM (active)
COc1ccc(OC(F)(F)F)cc1CN[C@H]1CCCN[C@H]1c1ccccc1,outcome,[8],inactive
same,outcome,[12],inactive
same,AC50,[13],36.5 µM (active)
same,AC50,[14],25 µM (active)
OCCOCCOCCO,outcome,[4],inactive
same,outcome,[11],inactive
same,outcome,[15],inactive
O=C(N[C@@H](c1ccccc1)[C@@H]1CCCCN1)c1cccc(C(F)(F)F)c1Cl,outcome,[4],inactive
same,outcome,[16],inactive
CCCCCCC(=O)O,outcome,[8],inactive
same,outcome,[17],inactive
CC[C@H](C)C(=O)O[C@H]1C[C@H](O)C=C2C=C[C@H](C)[C@H](CC[C@@H](O)C[C@@H](O)CC(=O)O)[C@H]21,outcome,[8],inactive
same,outcome,[10],inactive
same,outcome,[11],inactive
same,outcome,[15],inactive
c1cc(-c2ccncc2)ccn1,outcome,[8],inactive
Cc1ccc2ncccc2c1,outcome,[18],inactive
same,outcome,[9],inactive
same,outcome,[11],inactive
same,outcome,[2],inactive
same,outcome,[19],inactive
Nc1ccc(S(=O)(=O)c2ccc(N)cc2)cc1,outcome,[8],inactive
O=C(OCCOCCOC(=O)c1ccccc1)c1ccccc1,outcome,[20],inactive
CCCCC(CC)COC(=O)CC(C(=O)OCC(CC)CCCC)S(=O)(=O)O (centres undefined),AC50,[21],25 µM (active)
NC(=O)N1C(=O)C(C(=O)c2cc(Cl)cs2)c2cc(F)c(Cl)cc21 (centres undefined),outcome,[21],inactive
CN1CCN(Cc2cc(-c3ccc4[nH]c(=O)oc4c3)co2)[C@@H](c2ccc(F)cc2)C1,outcome,[22],inactive
Cn1cnc2c1c(=O)[nH]c(=O)n2C,outcome,[22],inactive
Cc1cc(C)c(O)c(C)c1,outcome,[23],inactive
